Source: PubChem BioAssay (EPA / NIEHS)
“And” between values parts separate entries of the source, which are not always exact repeats. Identical values can stand only once. Some compounds were tested as several samples or in several runs, with calls that do not always agree. The source made the active and inactive calls. Rule for the calls: active = hit-call score of the fitted dose curve at least 0.9, where 1 is the maximum; inactive = score below 0.9.

Each molecule was assayed on Human Leukocyte Antigen - DR isotype (HLADR), HLA-DRA (gene 3122) (assay: BSK_3C_HLADR: BioMAP Diversity Plus: 3C Assay for Human Leukocyte Antigen - DR isotype (HLADR) Biomarker Activity (AID 2283019)). Settings: primary human endothelial cells (HUVEC); actives raise or lower the signal.
Protocol: BSK_3C is a cell-based, multiplexed-readout assay that uses umbilical vein endothelium, a human vascular primary cell, with measurements taken at 24 hours after chemical dosing in a 96-well plate.BSK_3C_HLADR is an assay component measured in the BSK_3C assay. It measures HLA-DR antibody related to regulation of gene expression using ELISA technology.Data from the assay component BSK_3C_HLADR was analyzed into 1 assay endpoint. This assay endpoint, BSK_3C_HLADR, was analyzed with bidirectional fitting relative to DMSO as the negative control and baseline of activity. Using a type of binding reporter, gain or loss-of-signal activity can be used to understand changes in the signaling as they relate to the gene HLA-DRA. Furthermore, this assay endpoint can be referred to as a primary readout, because this assay has produced multiple assay endpoints where this one serves a signaling function. To generalize the intended target to other relatable targets, this assay endpoint is annotated to the cell adhesion molecules intended target family, where the subfamily is MHC Class II.
The levels of cell surface (or secreted, indicated by the prefix "s") biomarker endpoints were measured by ELISA. Overt cytotoxicity to cells in confluent adherent cultures (all systems other than the BT system) was assessed by measuring total protein levels using sulforhodamine B (SRB) staining in parallel cultures at the time of biomarker measurements, indicated as SRB endpoints. For proliferation assays for adherent cell types, individual cell types are cultured at sub-confluence and relative cell numbers quantified by SRB staining at time points optimized for each system (48 h: 3C and CASM3C systems; 72 h: BT and HDF3CGF systems; 96 h: SAg system). SRB was performed by staining cells with 0.1% SRB after fixation with 10% TCA and reading wells at 560 nm.Viability and proliferation of PBMC (T cells) was quantified by Alamar Blue reduction for the SAg and BT systems. For PBMC viability (referred to as PBMC Cytotoxicity within the assay endpoint names), cells were plated (75,000/well in a 96-well plate) and then chemical samples added for 1 h before addition of activators, SEB and TSST-1 (20 ng/mL final concentration each). Cells were incubated for 90 h. Then, Alamar Blue (20 uL/well) (Invitrogen, Cat DAL1100) was added for 6 h, and the plates were read with a fluorescence microplate reader at 546/580 nm (excitation/emission). For PBMC proliferation, cells were plated and activated as above but incubated for only 16 h prior to addition of Alamar Blue. Plates were read after 6 h.

**Q.** Which outcome does the source give for `FC(F)(F)C(F)(F)C(F)(F)CC1CO1` (stereo not given) here?
**A.** inactive

**Q.** For `Cc1ccc(S(=O)(=O)C(I)I)cc1`, which AC50 is on record?
**A.** 1.15 µM (active)

**Q.** For `CO[Si](C)(CCC(F)(F)C(F)(F)C(F)(F)C(F)(F)C(F)(F)C(F)(F)F)OC`, which outcome is on record?
**A.** inactive

**Q.** How did the outcome turn out when `NC(=O)C(F)(F)C(F)(F)C(F)(F)C(F)(F)C(F)(F)C(F)(F)C(F)(F)F` was run?
**A.** inactive

**Q.** With `Brc1nc2ccccc2s1` as the molecule, how does the outcome read?
**A.** inactive

**Q.** For `CCOC(=O)CC(=O)C(F)(F)C(F)(F)F`, which outcome is on record?
**A.** inactive

**Q.** `OCC(O)CC(F)(F)C(F)(F)C(F)(F)C(F)(F)C(F)(F)C(F)(F)C(F)(F)C(F)(F)F` (stereo not given) was tested. Which outcome did it give?
**A.** inactive

**Q.** Which AC50 does the source give for `O=C1C=CC(=O)N1c1ccc(Cc2ccc(N3C(=O)C=CC3=O)cc2)cc1` here?
**A.** 5.74 µM (active)

**Q.** `CCN=C1C=CC(=C(c2ccc(N(CC)CC)cc2)c2ccc(N(CC)CC)cc2)c2ccccc21` was tested. Which AC50 did it give?
**A.** 1.95 µM (active) and 1.7 µM (active)

**Q.** With `Nc1cc([N+](=O)[O-])cc(Cl)c1O` as the molecule, how does the outcome read?
**A.** inactive

**Q.** For `Cc1ccc(O)c(-n2nc3ccccc3n2)c1`, which outcome is on record?
**A.** inactive

**Q.** With `O=S(=O)(OCC(F)(F)F)C(F)(F)C(F)(F)C(F)(F)C(F)(F)F` as the molecule, how does the outcome read?
**A.** inactive

**Q.** For `C=CC(=O)OCC(F)(F)C(F)(F)C(F)(F)C(F)(F)C(F)(F)C(F)(F)C(F)(F)C(F)F`, which outcome is on record?
**A.** inactive

**Q.** `C[C@]12CC[C@H]3C(=CCc4cc(O)ccc43)[C@@H]1CCC2=O` was tested. Which AC50 did it give?
**A.** 20 µM (active)

**Q.** For `OCC(F)(F)C(F)(F)C(F)(F)C(F)(F)C(F)(F)C(F)(F)C(F)(F)C(F)(F)CO`, which AC50 is on record?
**A.** 30 µM (active)

**Q.** What about the outcome of the same molecule?
**A.** inactive

**Q.** With `C=CC(=O)OCCC(F)(F)C(F)(F)C(F)(F)C(F)(F)F` as the molecule, how does the outcome read?
**A.** inactive

**Q.** Which AC50 does the source give for `Cc1cc(C)c(O)c(C(C)(C)C)c1` here?
**A.** 15.8 µM (active)

**Q.** For `OCCCC(F)(F)C(F)(F)C(F)(F)C(F)(F)C(F)(F)C(F)(F)C(F)(F)C(F)(F)F`, which AC50 is on record?
**A.** 19.4 µM (active) and 43.2 µM (active)

**Q.** Which outcome does the source give for `NCC(F)(F)C(F)(F)C(F)(F)C(F)(F)C(F)(F)C(F)(F)F` here?
**A.** inactive

**Q.** Which outcome does the source give for `O=C(O)C(F)(F)C(F)(F)C(F)(F)OC(F)(F)F` here?
**A.** inactive

**Q.** Which outcome does the source give for `NC(=O)C(F)(F)C(F)(F)C(F)(F)F` here?
**A.** inactive

**Q.** Which AC50 does the source give for `CC(C)CCCC(C)CCO` (stereo not given) here?
**A.** 29.9 µM (active)

**Q.** With `O=C1c2c(O)ccc(Nc3ccc(CCO)cc3)c2C(=O)c2c([N+](=O)[O-])ccc(O)c21` as the molecule, how does the AC50 read?
**A.** 10.6 µM (active)

**Q.** Which outcome does the source give for `O=C(O)C(F)(F)C(F)(F)C(F)(F)OC(F)(C(F)(F)F)C(F)(F)F` here?
**A.** inactive

**Q.** How did the AC50 turn out when `CNS(=O)(=O)C(F)(F)C(F)(F)C(F)(F)C(F)(F)C(F)(F)C(F)(F)C(F)(F)C(F)(F)F` was run?
**A.** 6.3 µM (active) and 8.04 µM (active)

**Q.** `O=C=NCc1cccc(CN=C=O)c1` was tested. Which outcome did it give?
**A.** inactive

**Q.** Which outcome does the source give for `FC(F)(F)C(F)(F)C(F)(F)C(F)(F)C(F)(F)C(F)(F)C(F)(F)CCI` here?
**A.** inactive

**Q.** Which outcome does the source give for `OC(O)C(F)(F)C(F)(F)F` here?
**A.** inactive

**Q.** For `NC(O)(C(F)(F)F)C(F)(F)F`, which outcome is on record?
**A.** inactive

**Q.** How did the AC50 turn out when `CCN(CC)c1ccc(C=O)c(O)c1` was run?
**A.** 32.9 µM (active)

**Q.** `O=C(Cl)C(F)(F)C(F)(F)C(F)(F)C(F)(F)C(F)(F)C(F)(F)F` was tested. Which outcome did it give?
**A.** inactive

**Q.** How did the outcome turn out when `OCC(O)CC(F)(F)C(F)(F)C(F)(F)C(F)(F)F` (stereo not given) was run?
**A.** inactive

**Q.** With `C=C(C)C(=O)OCC(F)(F)C(F)(F)C(F)(F)C(F)F` as the molecule, how does the outcome read?
**A.** inactive

**Q.** With `CCN(CC)c1ccc(C=O)cc1` as the molecule, how does the outcome read?
**A.** inactive

**Q.** `OCC(F)(F)C(F)(F)C(F)(F)CO` was tested. Which outcome did it give?
**A.** inactive

**Q.** With `O=S(=O)(O)CCC(F)(F)C(F)(F)C(F)(F)C(F)(F)F` as the molecule, how does the outcome read?
**A.** inactive

**Q.** With `NCC(F)(F)C(F)(F)C(F)(F)C(F)(F)C(F)(F)C(F)(F)C(F)(F)C(F)(F)F` as the molecule, how does the outcome read?
**A.** inactive

**Q.** With `OCCCCC(F)(F)C(F)(F)C(F)(F)C(F)(F)F` as the molecule, how does the outcome read?
**A.** inactive

**Q.** Which outcome does the source give for `NC(=O)C(F)(F)C(F)(F)C(F)(F)C(F)(F)C(N)=O` here?
**A.** inactive
